Screens: PubChem BioAssay, National Center for Advancing Translational Sciences (NCATS)
The list is not random: actives were taken first. Their share in the collection is about 3.3%.
Sm TGR inh – qHTS Assay for the Inhibitors of Schistosoma Mansoni Peroxiredoxins. Schistosoma mansoni thioredoxin glutathione reductase (TGR), Q962Y6. purified TGR, DTNB reduction, TNB absorbance 405 nm. Potency, µM (top dose mostly 114 µM), most hits filed as inhibitors. 360,000 compounds, 3% hits. AID 485364, 2010; further: nearly all actives have a fitted effect of over 60% in size
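Kinetic colorimetric format: TGR-catalysed, NADPH-driven DTNB reduction monitored via TNB absorbance. Enzyme dispensed at 20 nM; compound exposure 15 min at room temperature before reaction start.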
SARS PLpro yeast-1 – qHTS of Yeast-based Assay for SARS-CoV PLP; AID 485353, 2010; S. cerevisiae expressing SARS-CoV PLpro, growth rescue; 330,000 compounds, 0.19% hits; Potency, µM (titrated, usually from 32.9 µM), most hits filed as activators; calls by dose curve; further: nearly all actives have a fitted effect of over 55% in size
RE007 growth inh – qHTS Assay for Inhibitors of the HIV-1 protein Vpr; S. pombe RE007 Vpr strain, BacTiter-Glo ATP luminescence, 24 h; Potency, µM (doses to about 92.2 µM), most hits filed as inhibitors; 360,000 compounds, 0.21% hits; AID 651644, 2012; active means well fitted falling curve with a large enough effect; inconclusive means small, poorly fitted or top-dose-only effect; inactive means no such curve, though single readings can be large or run the other way; further: nearly all actives have a fitted effect of over 50% in size
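Fission yeast strain RE007, carrying one chromosomally integrated HIV-1 vpr copy, was seeded at OD 0.01 in PMG+AL medium with 23 nL pinned compound. After 24 h at 30 °C and 99% humidity, viability was read by BacTiter-Glo luminescence.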
AmpC detergent – qHTS Inhibitors of AmpC Beta-Lactamase (assay with detergent) | 370,000 compounds, 0.041% hits | AID 485294, 2010 | Potency, µM (doses to about 114 µM), most hits filed as inhibitors | AmpC hydrolysis of nitrocefin, absorbance 480 nm, 0.01% Triton; further: nearly all actives have a fitted effect of over 25% in size
Target sequence (P00811 whole entry, looked up): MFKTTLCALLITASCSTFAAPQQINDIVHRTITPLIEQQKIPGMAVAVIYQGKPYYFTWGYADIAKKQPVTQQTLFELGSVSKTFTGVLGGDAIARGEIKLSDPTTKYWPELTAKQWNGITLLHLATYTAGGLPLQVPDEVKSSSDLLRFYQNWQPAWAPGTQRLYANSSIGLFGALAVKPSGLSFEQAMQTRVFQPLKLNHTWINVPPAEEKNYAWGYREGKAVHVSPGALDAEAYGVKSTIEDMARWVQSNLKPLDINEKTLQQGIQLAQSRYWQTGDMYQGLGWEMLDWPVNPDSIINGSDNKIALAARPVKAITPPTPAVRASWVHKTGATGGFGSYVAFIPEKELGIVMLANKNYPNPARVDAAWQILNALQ
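AmpC (5.3 nM in the dispensed reagent) in 20 mM phosphate pH 7.0 with 0.01% (detergent screen) or 0.0001% Triton X-100 was preincubated with compounds for 15 min at room temperature. Nitrocefin was then added from an 800 uM solution, and hydrolysis was followed at 480 nm.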
Tb PYK inh – qHTS of Trypanosoma Brucei Inhibitors. TbPYK enzyme, Kinase-Glo Plus ATP luminescence, 45 min. 410,000 compounds, 0.12% hits. AID 624173, 2012. pyruvate kinase (Trypanosoma brucei), Q57TT1. Potency, µM (titrated, usually from 76.8 µM), most hits filed as inhibitors; further: nearly all actives have a fitted effect of over 50% in size
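Assay buffer: 50 mM TEA pH 7.2, 100 mM KCl, 10 mM MgCl2, 0.05% BSA, 0.01% Tween-20. Pyruvate kinase from T. brucei plus substrate met compound, then ADP (130 uM final). Luminescence was read post 45 min RT.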
AmpC inh no detg – qHTS Inhibitors of AmpC Beta-Lactamase (assay without detergent); P00811; AmpC nitrocefin hydrolysis, absorbance 480 nm, 0.0001% Triton; Potency, µM (highest dose often 57.1 µM), actives largely listed as inhibitors; 330,000 compounds, 0.52% hits; AID 485341, 2010; further: nearly all actives have a fitted effect of over 20% in size
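AmpC (5.3 nM in the dispensed reagent) in 20 mM phosphate pH 7.0 with 0.01% (detergent screen) or 0.0001% Triton X-100 was preincubated with compounds for 15 min at room temperature. Nitrocefin was then added from an 800 uM solution, and hydrolysis was followed at 480 nm.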
SARS PLpro yeast-2 – qHTS of Yeast-based Assay for SARS-CoV PLP: Hit Validation; shares compounds with SARS PLpro yeast-1; yeast expressing SARS-CoV PLpro, growth phenotype rescue; calls only; 1,000 compounds, 19% hits; AID 652038, 2013; call rule not given here
Hits are given with their value; 0 = inactive; ? = inconclusive; - = no result shown; + = active, no number; ! = not active in a repeat; [ ] = dose if it differs, or a comment. Unless noted, the call rests on the fitted dose curve; in most records, active means well fitted curve in the direction sought with a large enough effect; inconclusive means small, poorly fitted or top-dose-only effect, or another doubt; inactive means no such curve, though single readings can be large; an effect the other way counts as inactive or inconclusive.

SMILES	Sm TGR inh	SARS PLpro yeast-1	RE007 growth inh	AmpC detergent	Tb PYK inh	AmpC inh no detg	SARS PLpro yeast-2
Cc1cc(OCC(=O)NC(C)(C)C)ccc1Cl	0	?	0	0	0	0	0
O=C(CSc1nc2sc3c(c2c(=O)[nH]1)CCCC3)Nc1ccccc1F	0	-	-	0	0	-	-
CCc1ccccc1NC(=O)CN1C(=O)c2cccnc2Oc2ccc(Cl)cc21	0	-	-	0	0[15.4 µM]	-	-
CCOc1ccc(NC(=O)CN(C)C(=O)C2CC(=O)N(CCc3ccc(OC)c(OC)c3)C2)cc1OCC (stereo not drawn)	-	-	0	-	0	-	-
Cc1ccccc1C(=O)OCc1cc(=O)n2nc(-c3cccs3)sc2n1	0	-	-	0	0	-	-
Cc1ccc(-n2c(SCC(=O)Nc3cccc(Cl)c3)nc3n[nH]c(C)c3c2=N)cc1	0	-	-	0	0	-	-
CCC1CCCCN1S(=O)(=O)c1ccc(C(=O)Nc2nnc(-c3cccs3)o2)cc1 (stereo not drawn)	0	11µM	0	0	0	0	+
COCCn1nnnc1C(c1ccc2ncccc2c1)N1CCN(c2ccccc2F)CC1 (stereo not drawn)	0	0	0	0	0	0	-
COc1ccc(/C=C(\C#N)C(=O)OCC(=O)NCc2ccc(Cl)cc2)cc1	0	?	-	0	-	0	0
Cc1nccn1CCCN1C(=O)CNC1=S	0	4.5µM	?	0	0	0	0
O=C1NCCCCC1NC1CC(=O)N(c2ccccc2)C1=O (stereo not drawn)	0	0	0	0	0	0	-
COCCCNC(=O)c1nn(-c2ccc(C)cc2)c(=O)n(C)c1=O	0	-	-	0	0	-	-
CCOC(=O)c1sc(=S)n(C)c1NC(=O)c1ccccc1Cl	0	22µM	0	0	0	0	0
CCn1c(SCC(=O)NC2CCCCC2)nnc1-c1ccccn1	0	3.5µM	0	0	0	0	0
CCOc1ccc(NC(=O)Cn2c(=O)n(-c3ccc(C)cc3)c(=O)c3cc(OC)c(OC)cc32)cc1	0	-	-	0	0	-	-
COCC(O)CNc1ccccc1 (stereo not drawn)	0	?	0	0	0	0	0
Cc1cc([N+](=O)[O-])nn1CC(=O)N1CCCc2ccccc21	0	15.8µM	0	0	0	0	0
CC1CC(C)CN(C(=O)COC(=O)/C=C/c2ccco2)C1 (stereo not drawn)	-	0	0	-	0	0	-
COc1ccc2c3n([n+]([O-])c2c1)CCN=C3c1ccc(Cl)cc1	0	?	0	0	0	0	0
CCSCCOC(=O)C1=C(C)NC(=O)NC1c1cc(OC)ccc1OC (stereo not drawn)	0	?	0	0	0	0	0
CCCCN1CC(=O)N2[C@H]3c4ccc(OC)cc4OC[C@@H]3[C@H](c3ccccc3)[C@]2(C)C1=O	0	?	0	0	0	0	0
CCc1nn(CC(=O)NCCC(C)C)c(=O)c2cc3occc3n12	0	-	-	0	0	-	-
Cc1ccc2ccc(C(Nc3ccccc3)c3ccccc3)c(O)c2n1 (stereo not drawn)	-	-	0	-	-	-	-
CC(C)c1cccc(O)c(=O)c1	?	?	0	?	0	0	0
O=C(CN1CCN(CCN2C(=O)c3cccc4cccc(c34)C2=O)CC1)c1ccc(F)cc1	?	0	0	0	0	0	-
SMILES	Sm TGR inh	SARS PLpro yeast-1	RE007 growth inh	AmpC detergent	Tb PYK inh	AmpC inh no detg	SARS PLpro yeast-2
O=C(Nc1ccc(S(=O)(=O)Nc2ccccc2F)cc1)N1CCCCC1	0	?	0	0	0	0	+
COc1ccc2c(c1)OC[C@H]1[C@H]2N2C(=O)CN(Cc3ccc(C)cc3)C(=O)[C@@]2(C)[C@H]1c1ccccc1	0	11µM	0	0	0	0	0
COc1cccc(CNc2ccc(S(N)(=O)=O)cc2)c1OC	?	?	0	?	0	0	0
Cc1cc(C)nc(NS(=O)(=O)c2ccc(NC(=S)NC(=O)CC(C)C)cc2)n1	?	?	0	0	0	0	0
CCNC(=S)N/N=C(\C)c1ccc(Cl)s1	0	?	0	0	0	0	+
Cc1c(N/N=C(\C#N)C(=O)c2ccc(Cl)cc2)c(=O)n(-c2ccccc2)n1C	0	13µM	0	0	0	0	0
CCC(C)C(=O)Nc1nccs1 (stereo not drawn)	0	10µM	0	0	0	0	0
COc1cccc(CN(C)C(=O)CC2C(=O)NCCN2C2Cc3ccccc3C2)c1 (stereo not drawn)	0	-	0	0	0	0	0
O=C1C=CC(=O)N1Nc1ccc(Br)cc1	0	?	0	0	0	0	0
CC1(C)C(=O)C2(CCCCC2)C(=O)OC1c1cccn1-c1ccc([N+](=O)[O-])cc1 (stereo not drawn)	0	?	0	?	0	0	?
COc1ccc(C2Nc3ccccc3C(=O)N2O)cc1CN1CCOCC1 (stereo not drawn)	0	22µM	0	0	0	0	0
